# Results filed as inconclusive are left out. A number with no mark means an inactive call. Active and inactive are the calls of the source. Unless noted, the call rests on the fitted dose curve.
# Molecular target: Peroxisome proliferator-activated receptor gamma (Homo sapiens) (UniProt P37231)
# Experiment: qHTS assay to identify small molecule agonists of the peroxisome proliferator-activated receptor gamma (PPARg) signaling pathway (AID 743094; active means well fitted activation curve with a large enough effect in the signal ratio in the repeat runs, not every such curve was filed as active; the % refers to the signal ratio; further: potency means the concentration at half of the fitted maximal effect)
# Conditions: HEK293H PPARg-UAS-bla, beta-lactamase FRET ratio, 17 h; series mostly up to 57 µM; activation: at the top concentration
# Summary of the method: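 Reporter activation was scored by fluorescence of cleaved LiveBLAzer B/G substrate (1 h, room temperature) in PPARg-bla HEK293H cells previously treated 17 h at 37C with DMSO-dissolved compounds.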
# On the % scale 0 is the no-effect control and ±100 the full control effect.
# Chain of Peroxisome proliferator-activated receptor gamma (Homo sapiens) (P37231 whole entry, looked up): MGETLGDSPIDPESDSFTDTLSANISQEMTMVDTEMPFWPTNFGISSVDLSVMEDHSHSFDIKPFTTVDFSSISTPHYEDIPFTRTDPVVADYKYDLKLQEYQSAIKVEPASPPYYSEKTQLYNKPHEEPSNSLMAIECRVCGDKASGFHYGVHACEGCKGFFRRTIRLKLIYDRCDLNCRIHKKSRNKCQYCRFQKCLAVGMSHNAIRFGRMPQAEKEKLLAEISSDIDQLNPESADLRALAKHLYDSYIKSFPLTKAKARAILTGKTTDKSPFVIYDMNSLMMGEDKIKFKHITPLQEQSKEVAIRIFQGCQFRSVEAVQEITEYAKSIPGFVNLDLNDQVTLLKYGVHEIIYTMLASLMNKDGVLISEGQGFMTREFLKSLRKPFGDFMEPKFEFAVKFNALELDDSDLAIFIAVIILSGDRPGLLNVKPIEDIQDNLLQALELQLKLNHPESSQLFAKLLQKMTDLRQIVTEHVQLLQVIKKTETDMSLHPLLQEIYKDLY
SMILES,activation [%],Potency
O=c1c(O)c(-c2ccc(O)cc2O)oc2cc(O)cc(O)c12,1.81,
Nc1ccc(NCCO)c([N+](=O)[O-])c1,-4.2,
CC(C)(C)c1csc(-c2cc3cc(OCc4ccccc4CC(=O)O)ccc3o2)n1,,0.776 µM (active)
COc1cc2nc(N3CCN(C(=O)c4ccco4)CC3)nc(N)c2cc1OC,1.32,

# Molecular target: Peroxisome proliferator-activated receptor gamma (Homo sapiens) (UniProt P37231)
# Experiment: qHTS assay to identify small molecule antagonists of the peroxisome proliferator-activated receptor gamma (PPARg) signaling pathway (AID 743191); further: nearly all actives have a fitted effect of over 30% in size
# Conditions: HEK293H PPARg-UAS-bla, beta-lactamase ratio, antagonist, 17 h; series mostly up to 62.6 µM; ratio activity, negative = inhibition: at the top concentration
# Summary of the method: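 GeneBLAzer PPARg UAS-bla HEK293H cells, 5 h post-plating, exposed to compounds 17 h at 37C. LiveBLAzer B/G FRET substrate added for 1 h at room temperature; beta-lactamase reporter read by fluorescence intensity.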
row,SMILES,"ratio activity, negative = inhibition"
1,Cc1c(N)cccc1C(F)(F)F,10.9%
2,COc1cc2nc(N3CCN(C(=O)c4ccco4)CC3)nc(N)c2cc1OC,7.79% [at 29.1 µM]
3,C#Cc1ccc(-c2ccccc2F)cc1,3.09%
4,CCCC(=O)OCOC(=O)C1=C(C)NC(C)=C(C(=O)OC)C1c1cccc(Cl)c1Cl (centres undefined),2.41%
5,CCOC(=O)c1ccc(C2CCC(NC[C@H](O)COc3ccc(O)c(NS(C)(=O)=O)c3)CC2)cc1 (some centres undefined),-6.89%

# Tested on: not listed separately
# Experiment: qHTS assay to identify small molecule antagonists of the peroxisome proliferator-activated receptor gamma (PPARg) signaling pathway - cell viability counter screen (AID 743194; active means well fitted cell-killing curve with a large enough effect in the repeat runs; further: nearly all actives have a fitted effect of over 55% in size; further: potency means the concentration at half of the fitted maximal effect)
# Conditions: PPARg-bla HEK293H viability, CellTiter-Glo luminescence, 17 h, co-treated with 50 nM rosiglitazone; series mostly up to 62.6 µM; activity change, negative = cytotoxicity: at the top concentration
# Summary of the method: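 Cytotoxicity counter screen in PPARg-bla HEK293H cells, same wells as reporter assay. Compounds plus 50 nM rosiglitazone (final) for 17 h at 37 C, then viability read by CellTiter-Glo luminescence.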
SMILES,"activity change, negative = cytotoxicity",Potency
O=C1NC(=O)[C@@H]2CC=CC[C@H]12,2.07%,
O=S(=O)(O)c1ccc(Nc2nc(Nc3ccc(/C=C/c4ccc(Nc5nc(Nc6ccc(S(=O)(=O)O)cc6)nc(N(CCO)CCO)n5)cc4S(=O)(=O)O)c(S(=O)(=O)O)c3)nc(N(CCO)CCO)n2)cc1,4.81%,
Nc1ccc(NCCO)c([N+](=O)[O-])c1,16.4%,
Cc1ccc(O)c(O)c1,-37.1%,
CCC(C)[O-].CCC(C)[O-].CCOC(=O)/C=C(/C)[O-].[Al+3],1.58%,
Cc1nc(-c2ccc(Cl)cc2)oc1COC(C)(C)C(=O)O,-4.28%,
O=C(O)Cc1ccc2c(c1)C(=O)c1ccccc1CO2,-1.15%,
O=c1oc2cc(O)ccc2c2oc3cc(O)ccc3c12,3.55%,
COc1cc2nc(N3CCN(C(=O)c4ccco4)CC3)nc(N)c2cc1OC,-0.286% [at 29.1 µM],
O=S(=O)(O)c1ccccc1/C=C/c1ccc(-c2ccc(/C=C/c3ccccc3S(=O)(=O)O)cc2)cc1,6.73%,
C#Cc1ccc(-c2ccccc2F)cc1,10.6%,
[Cu+],-15.9%,
Cc1cc(-n2nc3ccc(Cl)cc3n2)c(O)c(C(C)(C)C)c1,21.4%,
COc1ccc2c(c1)c(CC(=O)OC/C=C(\C)CC/C=C(\C)CCC=C(C)C)c(C)n2C(=O)c1ccc(Cl)cc1,1.46%,
Cc1cccc(C)c1NC(=O)c1ccc(N)cc1,0.886%,
c1ccc(C(O[C@@H]2CCCN(CCc3ccc4c(c3)OCO4)C2)c2ccccc2)cc1,-25.7%,
CC(C)=CCC1=C(O)c2ccccc2C(=O)C1=O,2.21%,
CCCC(=O)OCOC(=O)C1=C(C)NC(C)=C(C(=O)OC)C1c1cccc(Cl)c1Cl (centres undefined),-0.269%,
CC(C)=CCNc1ncnc2c1ncn2[C@@H]1O[C@H](CO)[C@@H](O)[C@H]1O,,9.44 µM (active)
CC/C=C\CCCCCO,9.21%,
CN1CCN(Cc2cc(-c3ccc4[nH]c(=O)oc4c3)co2)[C@@H](c2ccc(F)cc2)C1,-8.65%,

# Tested on: not listed separately
# Experiment: qHTS assay for small molecule agonists of the antioxidant response element (ARE) signaling pathway (AID 743202; active means well fitted activation curve with a large enough effect in the signal ratio in the repeat runs, not every such curve was filed as active; the % refers to the signal ratio; further: potency means the concentration at half of the fitted maximal effect)
# Conditions: HepG2 ARE-bla reporter, beta-lactamase FRET, 16 h; series mostly up to 73.3 µM; activation: at the top concentration
# Summary of the method: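 HepG2 ARE-bla cells; 16 h treatment at 37 C; FRET-based beta-lactamase fluorescence read after 2 h substrate incubation at room temperature.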
SMILES,activation [%],Potency
CN(C)C(=O)COC(=O)Cc1ccc(OC(=O)c2ccc(N=C(N)N)cc2)cc1,1.89,
CN(C)CCN1CCN(c2cccc(Cl)c2)C1=O,0.272,
CC(C)(C)c1csc(-c2cc3cc(OCc4ccccc4CC(=O)O)ccc3o2)n1,,4.86 µM (active)
Cc1c(N)cccc1C(F)(F)F,-0.647,
Cc1nc(-c2ccc(Cl)cc2)oc1COC(C)(C)C(=O)O,-11.1,
CCCc1ccc(OCC(=O)N2CCN(C(=O)COc3ccc(CCC)cc3OC)CC2)c(OC)c1,,29.8 µM (active)
CCCCCCC1CCCC(=O)O1 (centres undefined),4.11,
O=c1oc2cc(O)ccc2c2oc3cc(O)ccc3c12,,20.8 µM (active)
C#Cc1ccc(-c2ccccc2F)cc1,-5.9,
COc1cccc(OC)c1C(=O)O,5.1,
Cc1cc(-n2nc3ccc(Cl)cc3n2)c(O)c(C(C)(C)C)c1,2.97,
Cc1cccc(C)c1NC(=O)c1ccc(N)cc1,2.14,
CC/C=C\CCCCCO,6.69,

# Tested on: not listed separately
# Experiment: qHTS assay for small molecule agonists of the antioxidant response element (ARE) signaling pathway - cell viability counter screen (AID 743203); further: nearly all actives have a fitted effect of over 55% in size; further: potency means the concentration at half of the fitted maximal effect
# Conditions: ARE-bla HepG2 viability, CellTiter-Glo luminescence, 16 h; series mostly up to 73.3 µM; viability change, negative = cytotoxic: at the top concentration
# Summary of the method: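 Viability counter screen: stably transfected ARE-bla HepG2 line, 16 hrs compound exposure at 37C/5% CO2, ATP-based CellTiter-Glo luminescence measured in the reporter wells.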
SMILES,Potency,"viability change, negative = cytotoxic"
Fc1ccc(C(c2ccc(F)cc2)N2CCNCC2)cc1,16.8 µM (active),
O=C1NC(=O)[C@@H]2CC=CC[C@H]12,,-6.29%
CN(C)C(=O)COC(=O)Cc1ccc(OC(=O)c2ccc(N=C(N)N)cc2)cc1,,5.85%
CN(C)CCN1CCN(c2cccc(Cl)c2)C1=O,,-1.06%
O=c1c(O)c(-c2ccc(O)cc2O)oc2cc(O)cc(O)c12,,15.2%
Cc1ccc(O)c(N)c1,,-17.7%
C#C[C@]1(OC(C)=O)CC[C@H]2[C@@H]3CCC4=C/C(=N/O)CC[C@@H]4[C@H]3CC[C@@]21CC,29.8 µM (active),
O=S(=O)(O)c1ccc(Nc2nc(Nc3ccc(/C=C/c4ccc(Nc5nc(Nc6ccc(S(=O)(=O)O)cc6)nc(N(CCO)CCO)n5)cc4S(=O)(=O)O)c(S(=O)(=O)O)c3)nc(N(CCO)CCO)n2)cc1,,-8.38%
Nc1ccc(NCCO)c([N+](=O)[O-])c1,,3.68%
Cc1ccc(O)c(O)c1,,-24.9%
Cc1c(N)cccc1C(F)(F)F,,-2.18%
CCC(C)[O-].CCC(C)[O-].CCOC(=O)/C=C(/C)[O-].[Al+3],,20.2%
Cc1nc(-c2ccc(Cl)cc2)oc1COC(C)(C)C(=O)O,,-27.7%
CCCc1ccc(OCC(=O)N2CCN(C(=O)COc3ccc(CCC)cc3OC)CC2)c(OC)c1,,-8%
CCCCCCC1CCCC(=O)O1 (centres undefined),,0.825%
O=C(O)Cc1ccc2c(c1)C(=O)c1ccccc1CO2,,1.39%
O=c1oc2cc(O)ccc2c2oc3cc(O)ccc3c12,,2.76%
COc1cc2nc(N3CCN(C(=O)c4ccco4)CC3)nc(N)c2cc1OC,,-2.69% [at 34.3 µM]

SMILES,Potency,"viability change, negative = cytotoxic"
O=S(=O)(O)c1ccccc1/C=C/c1ccc(-c2ccc(/C=C/c3ccccc3S(=O)(=O)O)cc2)cc1,,14.4%
C#Cc1ccc(-c2ccccc2F)cc1,,-6.16%
COc1cccc(OC)c1C(=O)O,,-3.27%
[Cu+],,1.12%
Cc1cc(-n2nc3ccc(Cl)cc3n2)c(O)c(C(C)(C)C)c1,,1.07%
COc1ccc2c(c1)c(CC(=O)OC/C=C(\C)CC/C=C(\C)CCC=C(C)C)c(C)n2C(=O)c1ccc(Cl)cc1,,-0.864%
OCCN1CCN(CCCN2c3ccccc3Sc3ccc(C(F)(F)F)cc32)CC1,29.8 µM (active),
CNC(=O)c1ccccc1Sc1ccc2c(/C=C/c3ccccn3)n[nH]c2c1,,-11.4%
Cc1cccc(C)c1NC(=O)c1ccc(N)cc1,,3.1%
CCN(CC)C(=O)c1cc(S(=O)(=O)Cc2ccccc2)c(N2CCC(c3ccccc3)CC2)cc1N(CC)CCN(C)C,21.4 µM (active),
c1ccc(C(O[C@@H]2CCCN(CCc3ccc4c(c3)OCO4)C2)c2ccccc2)cc1,61.1 µM (active),
CC(C)=CCC1=C(O)c2ccccc2C(=O)C1=O,,-24%
CN1CCC[C@@H]1CCO[C@](C)(c1ccccc1)c1ccc(Cl)cc1,29.8 µM (active),
CCCC(=O)OCOC(=O)C1=C(C)NC(C)=C(C(=O)OC)C1c1cccc(Cl)c1Cl (centres undefined),,9.02%
CC(C)=CCNc1ncnc2c1ncn2[C@@H]1O[C@H](CO)[C@@H](O)[C@H]1O,5.96 µM (active),
CC/C=C\CCCCCO,,6.6%
CN1CCN(Cc2cc(-c3ccc4[nH]c(=O)oc4c3)co2)[C@@H](c2ccc(F)cc2)C1,,5.51%
CCOC(=O)c1ccc(C2CCC(NC[C@H](O)COc3ccc(O)c(NS(C)(=O)=O)c3)CC2)cc1 (some centres undefined),50.2 µM (active),
